Assay outcomes deposited in PubChem by National Center for Advancing Translational Sciences (NCATS).
Sampled rows, rich in hits. Any-hit rate of the full collection: about 19%.
DT40 TDP1 no CPT = qHTS for Inhibitors of human tyrosyl-DNA phosphodiesterase 1 (TDP1): qHTS in cells in absence of CPT. DT40 Tdp1-/- hTDP1 cells, no CPT, ATP luminescence, 48 h. Potency, µM (doses to about 46.2 µM), without a hit: at the highest dose activity change, negative = growth inhibition, actives largely listed as inhibitors. 420,000 compounds, 15% hits. AID 686978, 2013; also: potency is read from the fitted curve at half-maximal effect; nearly all actives have a fitted effect of over 55% in size
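DT40 Tdp1-/-;hTDP1 cells, no CPT (DMSO vehicle only), 400 cells/well; compounds pin-transferred; ≥48 hr, 37 °C; CellTiter-Glo 30 min RT dark, luminescence read.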
HT1080-NT tox = kills 2HG-producing HT-1080-NT fibrosarcoma cells; HT-1080-NT fibrosarcoma viability, CellTiter-Glo ATP luminescence, 48 h; Potency, µM (highest dose often 46.1 µM), for inactives: at the highest dose activity, negative = less viability, actives largely listed as cytotoxic; 360,000 compounds, 1.6% hits;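 also: NT is the 2HG producing partner of a matched IDH1 knockdown line; potency is read from the fitted curve at half-maximal effect; 0% = DMSO-treated cells and -100% = media-only wells without cells; nearly all actives have a fitted effect of over 55% in size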
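750 cells/well, RPMI + 5% FBS; 2 h settle, compound pin-transfer, 48 h at 37 degrees C. CellTiter-Glo 10 min RT, luminescence. Normalized to DMSO and media-only wells.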
TDP1 cell CPT = DT40-hTDP1 cell growth loss with CPT | chicken DT40 Tdp1-/-;hTDP1 cells + 20 nM CPT, ATP luminescence, 48 h | Potency, µM (series often up to 46.2 µM), without a hit: at the top dose activity change, negative = growth inhibition, actives largely listed as inhibitors | 420,000 compounds, 12% hits; also: potency is read from the fitted curve at half-maximal effect; nearly all actives have a fitted effect of over 55% in size
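Chicken DT40 Tdp1-/- cells stably complemented with human TDP1 were seeded at 400 cells/well in medium containing 20 nM camptothecin, exposed to pin-transferred compounds, and grown at 37 °C for at least 48 hr. Viability was read as ATP luminescence.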
HT1080 IDH1KD tx = HT-1080 IDH1 knockdown cell toxicity (counter line) | HT-1080 IDH1 knockdown viability, ATP luminescence, 48 h | Potency, µM (highest dose often 46.1 µM), without a hit: top-dose activity, negative = toxicity, usual class: cytotoxic | AID 686971 | 360,000 compounds, 2% hits;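 also: potency is read from the fitted curve at half-maximal effect; 0% = DMSO wells and -100% = cell-free medium wells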
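HT-1080-IDH1KD cells (IDH1 knocked down), 750/well in RPMI with 5% FBS, treated with compound 48 h at 37 degrees C. Viability by CellTiter-Glo luminescence, normalised to DMSO and no-cell wells; concentration-response curves classed.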
IL-1B inflam inh = inflammasome signaling inhibition, IL-1 beta readout. THP-1 LPS/ATP IL-1B secretion, AlphaLISA, 16 h; stronger effect = lower value. activity change, % at 57.5 µM. 360,000 compounds, 4.7% hits; in the data active = activity change below about -50%; inconclusive = mostly about -30% to -49%
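Secreted IL-1B measured by AlphaLISA bead assay after 16 h compound exposure of THP-1 cells; compounds (final up to 57.5 uM) added 1 h before LPS (250 ng/mL) and ATP (1.25 mM) stimulation; lower signal means less secretion.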
* marks the source's active call; other numbers are inactive results; ? = inconclusive; nt = no result shown; ! = a repeat was not active; [ ] = another dose, or the depositor's remark. Unless noted, calls follow the shape of the dose curve; as a rule, active = well fitted curve in the direction sought with a large enough effect; inconclusive = small, poorly fitted or top-dose-only effect, or another doubt; inactive = no such curve, though single readings can be large; an effect the other way counts as inactive or inconclusive. Unless noted, % is scaled to controls: 0 for no effect and ±100 for the full control effect.

SMILES	DT40 TDP1 no CPT	HT1080-NT tox	TDP1 cell CPT	HT1080 IDH1KD tx	IL-1B inflam inh
CCN(Cc1nc(-c2ccc(Cl)cc2)no1)CC1CCCO1 (stereo not given)	?	-1%	-19%	-9%	-14
COc1ccccc1S(=O)(=O)Cc1ccc(C(=O)NCc2cccs2)o1	?	7%	-1%	3%	-19
CC1(C)NC(C(=O)O)Cc2c1[nH]c1ccccc21 (stereo not given)	2%	5%	14%	23%	1
CCOC(=O)c1cccc(NC(=O)COc2ccc([N+](=O)[O-])cc2)c1	?	5%	?	5%	10
NC(=O)CC(NC(=O)c1ccc(Br)cc1)c1ccc(NC2CCCCC2)c([N+](=O)[O-])c1 (stereo not given)	16µM*	15%	15µM*	8%	11
O=C(CSc1nc(C2CCCCC2)nc2ccccc12)N1CCCC1	?	?	?	?	-81*
CC(C)(C)n1nnnc1C(c1cc2ccccc2o1)N1CCOCC1 (stereo not given)	-22%	0%	-2%	5%	-8
COC(=O)c1ccc(-c2csc(NC(=O)c3ccc(S(=O)(=O)N4CCc5ccccc5C4)cc3)n2)cc1	5.8µM*	-2%	7.3µM*	-7%	-1
O=c1[nH]c(=O)c2nc3c4ccccc4c4ccccc4c3nc2[nH]1	5.2µM*	-5%	8.2µM*	-9%	-7
CCCCC1C(=O)NN(c2ccccc2)C1=O (stereo not given)	-6%	1.8µM*	19%	4.6µM*	6
Cc1ccc(CSc2nc3ccncc3n2CC(=O)Nc2cc(C)cc(C)c2)cc1	?	?	?	?	27
O=C(CCCl)Nc1nc2c(s1)CCc1ccccc1-2	5.8µM*	9.2µM*	13µM*	9.2µM*	-98*
Cc1ccc(/C=C/C(=O)N2CCN(S(=O)(=O)/C=C/c3ccccc3)CC2)o1	-1%	1%	2%	15%	8
CCCCSc1nc(C)cc(C)c1S(=O)(=O)c1ccccc1C	?	-1%	18µM*	-8%	19
Cc1ccc(NC(=O)CN2CCCCCC2)cc1[N+](=O)[O-]	-12%	11%	1%	14%	-3
C#CCOc1ccc(C2C(C#N)=C(N)Oc3cc(O)ccc32)cc1 (stereo not given)	-14%	-29%	-1%	-26%	-8
C1CCC(CNc2c3c(nc4nnnn24)CCCC3)CC1	12µM*	4%	?	5%	-9
Cc1ccccc1/C=N/Nc1ccnc2cc(Cl)ccc12	?	?	10µM*	?	-103*
Nc1nc(SCc2ccc([N+](=O)[O-])cc2)c2ncn([C@@H]3O[C@H](CO)[C@@H](O)[C@H]3O)c2n1	-27%	nt	-2%	nt	nt
Cc1ccccc1CCN(C(=O)Cn1nnc2ccccc21)C(C(=O)NC(C)(C)C)c1ccsc1 (stereo not given)	26µM*	0%	18µM*	-3%	3
Oc1ccc(C(=S)N2CCCCCC2)cc1	-3%	-1%	-17%	-10%	3
COc1ccc(CNC(=O)c2cc3sccc3n2C)cc1	-30%	nt	2%	nt	nt
Cc1nn(-c2ccc(N3CCCC3)nn2)c(C)c1CCC(=O)N1CCN(c2ccc(F)cc2)CC1	?	nt	15µM*	nt	nt
CCN1CCN(c2cc(C(C)(C)C)nc3c(-c4ccccc4)c(C)nn23)CC1	18µM*	?	?	13µM*	?
Cc1ccc(NC(=O)c2oc3ccc(S(=O)(=O)N4CCCCC4)cc3c2C)c(C)c1	-22%	nt	-11%	nt	nt
SMILES	DT40 TDP1 no CPT	HT1080-NT tox	TDP1 cell CPT	HT1080 IDH1KD tx	IL-1B inflam inh
CC1(C(=O)N2Cc3ccccc3C2)CCN1C(=O)C1(c2ccc(Cl)cc2)CC1 (stereo not given)	?	-2%	16µM*	-9%	-17
COc1ccc(C(=O)C2CCCN(Cc3cc(Cl)ccc3O)C2)c(OC)c1 (stereo not given)	?	?	?	?	-65*
Cc1ccc2c(c1)N(CCCC(=O)Nc1cccc(C(F)(F)F)c1)C(=O)CO2	16µM*	-17%	?	-13%	-12
COc1c(F)cccc1C1=CC(=O)C[C@H](c2ccc(F)cc2)C1	-6%	2%	-28%	7%	-30
CN1CCCN(C(=O)c2cccc(Cl)c2)CC1	17%	-2%	18%	2%	2
CC(/C=C/c1ccccc1)=N/NC(=O)c1cnccn1	-16%	19%	8%	12%	?
Cc1ccc(S(=O)(=O)N2CCC(C(=O)Nc3ccncc3)CC2)cc1	?	3%	?	-3%	14
Cc1ccc2c(c1)N(CCC(=O)NCCCN1CCCC1)C(=O)C(C)O2 (stereo not given)	1%	5%	-1%	15%	-19
COCCNCCCOc1ccc(Cl)cc1Br	16µM*	?	?	?	?
Cc1cc(C(=O)CSc2nnnn2C)c(C)n1-c1cccc(F)c1	9.2µM*	-28%	?	?	-12
COc1ccc(C(=O)C2CCCN(Cc3cccn3-c3nccs3)C2)cc1F (stereo not given)	21µM*	?	23µM*	?	-84*
CCOc1ccc2nc3cc(N)ccc3c(N)c2c1	18µM*	nt	?	nt	nt
Cc1ccccc1Cn1c(=O)n(CC2CCC(C(=O)NCCc3ccccc3)CC2)c(=O)c2ccccc21 (stereo not given)	29µM*	0%	21µM*	-2%	30
N#Cc1cccc(S(=O)(=O)N2CCN(S(=O)(=O)c3ccc4c(c3)OCCO4)CC2)c1	-1%	nt	11%	nt	nt
CC(C)(C)Cc1nnc(NC(=O)c2ccco2)s1	-3%	-5%	-10%	-24%	?
CC(C)c1nnc(NC(=O)CCc2ccccc2)s1	10%	-1%	3%	-4%	-2
COc1ccc(C(=O)/C=C/c2ccc(OC)c(COc3ccc(F)cc3)c2)cc1	?	9%	?	-20%	-93*
COc1ccccc1C1C2CCCCC2(O)CCN1CC(=O)Nc1ccccc1 (stereo not given)	?	-4%	?	?	28
Cc1ccccc1Cn1c(=O)n(Cc2ccco2)c(=O)c2oc3ccccc3c21	-2%	nt	2%	nt	nt
CC(C)OC(=O)CN1CCN(C2c3ccccc3-c3ccccc32)CC1	29µM*	-1%	?	2%	5
C1=C(c2ccc(-c3ccccc3)cc2)Nc2ncnn2C1c1ccco1 (stereo not given)	16µM*	-7%	21µM*	-6%[9.24 µM]	41
Cc1ccc(S(=O)(=O)N2CCC(C(=O)Nc3ccc(C(C)C)cc3)CC2)cc1	15µM*	-8%[9.24 µM]	23µM*	-3%	-4
